From PubChem BioAssay AID743286 (National Center for Advancing Translational Sciences (NCATS), 2014)
Screen size: about 1,100 compounds; about 340 (31%) were called active. Another 40% or so got no clear call; they are omitted. The list is a sample of the results. Unmarked numbers belong to inactive results. Calls follow the shape of the dose curve; as a rule, active = well fitted inhibition curve with a large enough effect; inconclusive = small, poorly fitted or top-dose-only effect; inactive = flat fitted curve, though single readings scatter.

What follows are molecules tested against Phosphatidylinositol 5-phosphate 4-kinase type-2 alpha (Homo sapiens) (UniProt P48426) (assay: qHTS for Inhibitors of PI5P4K: Confirmation in Primary Assay). Settings: PI5P4Kalpha enzyme, ADP-Glo luminescence, 60 min; series mostly up to 76.9 µM; activity change, negative = inhibition: at the top concentration.
Procedure, shortened: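 Kinase rxn: PI5P4Kα + substrate, 5 µM ATP, pH 7.4 HEPES/EGTA/CHAPS, 5% DMSO, 60 min RT. Detection ADP-Glo, luminescence. Controls without substrate or without enzyme.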
% is scaled to controls: 0 for no effect and ±100 for the full control effect; potency is read from the fitted curve at half-maximal effect.
Also: nearly all actives have a fitted effect of over 65% in size.

Phosphatidylinositol 5-phosphate 4-kinase type-2 alpha (Homo sapiens), sequence (P48426 whole entry, looked up): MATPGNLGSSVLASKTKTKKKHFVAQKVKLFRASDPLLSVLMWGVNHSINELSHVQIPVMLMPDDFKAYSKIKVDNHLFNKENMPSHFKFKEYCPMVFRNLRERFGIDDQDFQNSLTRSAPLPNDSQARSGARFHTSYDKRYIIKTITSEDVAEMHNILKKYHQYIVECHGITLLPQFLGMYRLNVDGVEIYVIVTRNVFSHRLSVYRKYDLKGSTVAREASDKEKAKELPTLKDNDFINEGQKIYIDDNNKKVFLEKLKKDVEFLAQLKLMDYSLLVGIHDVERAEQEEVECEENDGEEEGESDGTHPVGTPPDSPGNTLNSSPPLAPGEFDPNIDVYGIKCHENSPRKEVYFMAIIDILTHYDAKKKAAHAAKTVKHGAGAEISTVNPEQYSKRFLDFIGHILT

Question: Which “activity change, negative = inhibition” value does the source give for `Cc1ccc2c(c1)N(CC(=O)N1CCCCCC1)C(=O)C(C)O2` (stereo unspecified) here?
Answer: -5.68%

Question: How did the “activity change, negative = inhibition” value turn out when `O=C(CSc1nncn1-c1ccccc1)Nc1ccc(N2CCOCC2)cc1` was run?
Answer: -6.25%

Question: With `COCCNC(=O)c1cc(-c2ccccc2)sc1N` as the molecule, how does the “activity change, negative = inhibition” value read?
Answer: -27.2%

Question: `Cc1ccc(C)c(OC(C)C(=O)Nc2ccc(S(=O)(=O)Nc3nccs3)cc2)c1` (stereo unspecified) was tested. Which “activity change, negative = inhibition” value did it give?
Answer: -10.6%

Question: For `CCCCNC(=O)c1ccc2nc(-c3ccco3)c(-c3ccco3)nc2c1`, which Potency is on record?
Answer: 12.6 µM (active)

Question: `CCCn1c(=O)c2[nH]c(-c3ccc(S(=O)(=O)O)cc3)nc2n(CCC)c1=O` was tested. Which Potency did it give?
Answer: 14.1 µM (active)

Question: `O=S(=O)(Nc1ccccc1N1CCCCC1)c1ccc(Cl)s1` was tested. Which “activity change, negative = inhibition” value did it give?
Answer: 13.5%

Question: Which “activity change, negative = inhibition” value does the source give for `CCCCNC(=O)C1(C)CCC(=O)N1c1cc(C(C)(C)C)nn1C` (stereo unspecified) here?
Answer: 4.31%

Question: How did the “activity change, negative = inhibition” value turn out when `O=C(O)CCC(=O)N1CCC(n2nnc3cc(C(F)(F)F)ccc32)CC1` was run?
Answer: 0.897%

Question: How did the Potency turn out when `COc1ccc(C(=O)c2sc(Nc3ccccc3F)nc2N)cc1` was run?
Answer: 5.62 µM (active)

Question: Which “activity change, negative = inhibition” value does the source give for `CCCNC(=O)C1(C)CCCN(C(=O)c2cc(C)nn2C(C)(C)C)C1` (stereo unspecified) here?
Answer: 0.849%

Question: How did the “activity change, negative = inhibition” value turn out when `O=C1NC(c2cccs2)Nc2ccccc21` (stereo unspecified) was run?
Answer: -12.8%

Question: With `NC(=S)c1cc2ccc(O)cc2oc1=O` as the molecule, how does the Potency read?
Answer: 14.1 µM (active)

Question: Which Potency does the source give for `Cc1ccc(C(CCN(Cc2ccccc2)C(=O)c2ccco2)c2ccco2)cc1` (stereo unspecified) here?
Answer: 14.1 µM (active)

Question: `CN(Cc1cn(-c2ccccc2)nc1-c1cc2ccccc2o1)C(=O)CCC(=O)O` was tested. Which “activity change, negative = inhibition” value did it give?
Answer: -2.59%

Question: How did the “activity change, negative = inhibition” value turn out when `CCOc1ccc(NC(=O)N2CCC(n3nnc4ccccc43)CC2)cc1` was run?
Answer: 1.23%

Question: With `COc1ccc2nc(-c3ccco3)c(-c3ccco3)nc2c1` as the molecule, how does the Potency read?
Answer: 10 µM (active)

Question: How did the Potency turn out when `O=C(c1ccccc1)c1ccc2nc(-c3ccco3)c(-c3ccco3)nc2c1` was run?
Answer: 4.47 µM (active)

Question: `COc1ccc(C(=O)NC(CCSC)C(=O)N2CCCCCC2)cc1` (stereo unspecified) was tested. Which “activity change, negative = inhibition” value did it give?
Answer: -0.697%

Question: For `O=C(NCCN1CCN(c2ccccc2)CC1)C1CCCN(S(=O)(=O)c2cnc[nH]2)C1` (stereo unspecified), which “activity change, negative = inhibition” value is on record?
Answer: 3.17%

Question: `COc1ccccc1NC(=O)Cc1nnc(SCC(=O)Nc2ccccc2F)n1C` was tested. Which “activity change, negative = inhibition” value did it give?
Answer: -1.37%

Question: For `COc1cccc(N2CCN(C(=O)c3ccc(CS(=O)c4ccccc4C)o3)CC2)c1` (stereo unspecified), which “activity change, negative = inhibition” value is on record?
Answer: 1.63%

Question: `O=S(=O)(Nc1ccc2cn[nH]c2c1)c1ccccc1` was tested. Which “activity change, negative = inhibition” value did it give?
Answer: 0.969%

Question: How did the Potency turn out when `CC(=O)c1ccc(NC(=O)CC2Nc3cccc4cccc(c34)NC2=O)cc1` (stereo unspecified) was run?
Answer: 3.98 µM (active)

Question: Which Potency does the source give for `O=C(c1ccc(F)cc1)c1cc2ccc(O)cc2oc1=O` here?
Answer: 10 µM (active)

Question: For `Cc1cc(O)ccc1Nc1cc(-c2cccc(N(C)C)c2)ncn1`, which Potency is on record?
Answer: 12.6 µM (active)

Question: Which Potency does the source give for `COc1ccccc1Nc1ccc2c(O)cc(S(=O)(=O)O)cc2c1` here?
Answer: 3.16 µM (active)

Question: How did the “activity change, negative = inhibition” value turn out when `Cc1ccccc1CNC(=O)c1ccc2nc([C@@H]3O[C@H](CO)[C@H](O)[C@H](O)[C@H]3O)[nH]c2c1` was run?
Answer: 1.11%

Question: Which “activity change, negative = inhibition” value does the source give for `COc1ccc(NC(=O)CSc2nnc(-c3ccco3)c(-c3ccco3)n2)cc1OC` here?
Answer: -19.8%

Question: `Cc1noc(C)c1C(=O)Nc1ccc(-n2ccc(C(F)(F)F)n2)cc1` was tested. Which “activity change, negative = inhibition” value did it give?
Answer: 19.3%

Question: For `O=S(=O)(c1ccc2nc(-c3ccco3)c(-c3ccco3)nc2c1)N1CCOCC1`, which Potency is on record?
Answer: 15.8 µM (active)

Question: For `N#Cc1c(SCC(=O)Nc2nccs2)sc2c(O)cc(=O)[nH]c12`, which Potency is on record?
Answer: 15.8 µM (active)

Question: For `O=S(=O)(c1ccccc1)N1N=C(c2cccs2)CC1c1ccc(Br)cc1` (stereo unspecified), which “activity change, negative = inhibition” value is on record?
Answer: 4.73%

Question: For `CC1CCCCN1C(=O)Cn1cnc2cc([N+](=O)[O-])ccc2c1=O` (stereo unspecified), which “activity change, negative = inhibition” value is on record?
Answer: -5.4%

Question: `COc1ccc(N2CSC3=C(C#N)C(c4cccc(OC)c4OC)CC(=O)N3C2)cc1` (stereo unspecified) was tested. Which Potency did it give?
Answer: 7.08 µM (active)

Question: `O=S(=O)(Nc1ccc(-c2nc3cccnc3s2)cc1)c1ccc(Cl)s1` was tested. Which Potency did it give?
Answer: 14.1 µM (active)

Question: How did the “activity change, negative = inhibition” value turn out when `Cc1cc(NC(=O)CN2CCN(C)CC2)no1` was run?
Answer: -28%

Question: How did the “activity change, negative = inhibition” value turn out when `O=C(Nc1ccc(Cl)cc1)Nc1ccccc1CC[N+](=O)[O-]` was run?
Answer: -4.4%

Question: Which Potency does the source give for `Nc1nc(Nc2ccccc2F)sc1C(=O)c1ccccc1` here?
Answer: 14.1 µM (active)

Question: How did the “activity change, negative = inhibition” value turn out when `COc1ccc(N(C(=O)c2ccccc2)S(=O)(=O)c2cccs2)cc1` was run?
Answer: -2.58%

Question: `Cn1nnc2cc(C(=O)NC3CC3)ccc21` was tested. Which “activity change, negative = inhibition” value did it give?
Answer: -7.92%

Question: With `S=C(NCc1ccccc1)N1CCc2ccccc2C1` as the molecule, how does the “activity change, negative = inhibition” value read?
Answer: 8.97%

Question: For `C#CCN1C(=O)S/C(=C\c2ccc(-c3ccc(C(=O)O)cc3C)o2)C1=O`, which Potency is on record?
Answer: 12.6 µM (active)

Question: Which “activity change, negative = inhibition” value does the source give for `O=C(CSC1=NCCS1)NCc1ccco1` here?
Answer: -2.33%

Question: `COC(=O)CSc1nc(C)cc(C)n1` was tested. Which “activity change, negative = inhibition” value did it give?
Answer: 1.95%

Question: With `O=C(Cc1cccs1)N(CC1CCCO1)C1(C(=O)NC2CCCCC2)CCCCC1` (stereo unspecified) as the molecule, how does the “activity change, negative = inhibition” value read?
Answer: 1.04%

Question: How did the Potency turn out when `CCN1CCN(Cc2ccc(NC(=O)c3ccc(C)c(NC(=O)c4cc(-c5ccc(Br)cc5)n[nH]4)c3)cc2C(F)(F)F)CC1` was run?
Answer: 28.2 µM (active)

Question: How did the “activity change, negative = inhibition” value turn out when `O=C(CC1C(=O)NCCN1CC1CCCCC1)NCc1cc(F)ccc1F` (stereo unspecified) was run?
Answer: -5.29%

Question: How did the “activity change, negative = inhibition” value turn out when `CCn1nc(CC(=O)Nc2nnc(CC(=O)N3CCOCC3)s2)c2ccccc2c1=O` was run?
Answer: -0.277%

Question: For `N#Cc1ccc(COC(=O)CC(NC(N)=O)c2ccc(Cl)cc2)cc1` (stereo unspecified), which “activity change, negative = inhibition” value is on record?
Answer: -7.64%

Question: With `Cc1noc(C)c1CCC(=O)N1CCCC(CCC(=O)NCc2ccc(F)c(F)c2)C1` (stereo unspecified) as the molecule, how does the “activity change, negative = inhibition” value read?
Answer: 6.69%

Question: With `Cc1ccc(CNC(=O)CSc2ncccn2)cc1` as the molecule, how does the “activity change, negative = inhibition” value read?
Answer: 0.997%

Question: `Cc1cc(NS(=O)(=O)c2ccc(NC(=O)COc3ccc(Br)cc3)cc2)nc(C)n1` was tested. Which “activity change, negative = inhibition” value did it give?
Answer: 0.161%

Question: Which Potency does the source give for `O=C(O)c1cc2c(N3CCC(Cc4ccccc4)CC3)ncnc2s1` here?
Answer: 3.98 µM (active)

Question: For `C[C@H]1CN=C(Nc2ccccc2)N1CCCC1CCCCC1`, which “activity change, negative = inhibition” value is on record?
Answer: -0.725%

Question: Which “activity change, negative = inhibition” value does the source give for `Cc1csc(=O)n1CCC(=O)OCC(=O)Nc1ccc(N2CCOCC2)cc1` here?
Answer: -1.41%

Question: For `COC(=O)c1c[nH]c(=O)c2ccccc12`, which “activity change, negative = inhibition” value is on record?
Answer: 3.61%

Question: How did the “activity change, negative = inhibition” value turn out when `NC(=O)[C@@H]1CC2(CC(c3cccc(NC(=O)COc4ccc(Cl)cc4)c3)=NO2)CN1C(=O)COc1ccc(Cl)cc1` (stereo partly specified) was run?
Answer: -15.9%

Question: For `O=C(O)c1ccc(Cl)c(S(=O)(=O)Nc2ccc3[nH]c(=O)[nH]c3c2)c1`, which “activity change, negative = inhibition” value is on record?
Answer: -19.7%

Question: With `O=C(OCC(=O)N1N=C(c2ccc(Cl)cc2)CC1c1ccco1)c1cccnc1` (stereo unspecified) as the molecule, how does the “activity change, negative = inhibition” value read?
Answer: -24.6%

Question: `COc1cc2nc(Nc3ccc(C)c(Cl)c3)nc(N)c2cc1OC` was tested. Which Potency did it give?
Answer: 15.8 µM (active)
